Screening results from PubChem.
Only some compounds are listed: those with a hit (about 11% of all), similar ones and a draw of the others.
PI5P4Ka inh: inhibitors of human PI5P4K alpha; P48426; PI5P4Kalpha enzyme, ADP-Glo luminescence, 60 min; stronger effect = lower value; max response, %; actives 1.2% (n = 330,000); active = max response of -50% or lower; inconclusive = between -30% and -50%; inactive = -30% or higher; note: value at the top dose of about 77 µM; % is set by controls: 0 for no effect and ±100 for the full control effect
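Human PI5P4Kalpha with substrate in 0.038 M HEPES pH 7.4, 0.28 mM EGTA, 0.1% CHAPS, 5% DMSO; reaction started with 5 microM ATP (final), 60 min at room temperature. ADP formed read by ADP-Glo luminescence.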
HP1b chromo inh: inhibitors of HP1-beta chromodomain binding to methylated histone tails; P83916; AlphaScreen HP1-beta / biotin-H3K9me3 peptide binding; Potency, µM (highest dose often 114 µM), without a hit: top-dose activity change, negative = inhibition, actives largely listed as inhibitors; actives 0.56% (n = 390,000); AID 540317; note: potency is the fitted concentration of half-maximal effect; nearly all actives have a fitted effect of over 70% in size
Target sequence (P83916 whole entry, looked up): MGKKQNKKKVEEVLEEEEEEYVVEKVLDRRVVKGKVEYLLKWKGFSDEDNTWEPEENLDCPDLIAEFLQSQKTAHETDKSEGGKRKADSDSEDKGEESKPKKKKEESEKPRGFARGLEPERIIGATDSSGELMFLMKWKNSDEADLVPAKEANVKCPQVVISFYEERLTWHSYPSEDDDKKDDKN
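Compound inhibition of the preformed complex between 50 nM HP1-beta and 50 nM biotinylated H3K9me3 peptide was read by AlphaScreen. Buffer was PBS pH 7.4 with 0.01% Tween-20. Incubations ran 30 min at room temperature, with 10 ug/mL donor/acceptor beads.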
G9a block: blocks human histone lysine methyltransferase G9a; actives 8.8% (n = 350,000); Q96KQ7; Potency, µM (series often up to 102 µM), for the others: at the top dose activity, negative = inhibition, usual class: inhibitors; G9a H3K9 monomethylation, AlphaScreen, 2 h; note: potency is the fitted concentration of half-maximal effect; % is set by controls: 0 for no effect and ±100 for the full control effect; nearly all actives have a fitted effect of over 75% in size
Target sequence (Q96KQ7 913-1193 limits assumed): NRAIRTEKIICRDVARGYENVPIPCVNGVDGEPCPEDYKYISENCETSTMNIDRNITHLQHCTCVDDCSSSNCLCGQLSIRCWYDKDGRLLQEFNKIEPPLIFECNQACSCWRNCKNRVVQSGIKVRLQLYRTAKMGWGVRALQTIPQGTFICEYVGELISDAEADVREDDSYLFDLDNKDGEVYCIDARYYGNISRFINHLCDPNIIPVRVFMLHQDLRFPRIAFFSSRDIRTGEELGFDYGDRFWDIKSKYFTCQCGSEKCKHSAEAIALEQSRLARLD
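Step 1: enzyme (final 20 nM) with compound, 15 min RT. Step 2: substrate peptide 500 nM and SAM 20 uM, 2 h RT. Step 3: anti-H3K9me1 antibody and AlphaScreen beads, 10 min, then plate read.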
L3MBTL1 block: L3MBTL1 (human) inhibition; Q9Y468; Potency, µM (highest dose often 57.1 µM), without a hit: at the top dose activity, negative = inhibition, most hits filed as inhibitors; AlphaScreen L3MBTL1–H3K9me1 peptide binding; actives 0.66% (n = 230,000); note: potency is the fitted concentration of half-maximal effect; % is set by controls: 0 for no effect and ±100 for the full control effect; nearly all actives have a fitted effect of over 60% in size
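L3MBTL1 (50 nM) pre-complexed 30 min with biotinylated H3(1-15)K9me1 peptide (75 nM), then compounds added for 30 min at room temperature; AlphaScreen streptavidin donor/nickel chelate acceptor beads (10 ug/mL final) read after 30 min dark incubation.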
JMJD2A Tudor inh: inhibitors of human JMJD2A Tudor domain; Potency, µM (top dose mostly 114 µM), for inactives: top-dose activity change, negative = inhibition, hits mostly inhibitors; AlphaScreen JMJD2A-Tudor / H3K4me3 peptide binding; actives 4.4% (n = 390,000); note: potency is the fitted concentration of half-maximal effect; % is set by controls: 0 for no effect and ±100 for the full control effect; nearly all actives have a fitted effect of over 50% in size
BAZ2B inh: inhibitors of human BAZ2B bromodomain. actives 4.4% (n = 360,000). AlphaScreen BAZ2B-H3K14Ac peptide displacement. AID 504333. Q9UIF8. Potency, µM (top dose mostly 114 µM), without a hit: at the highest dose activity change, negative = inhibition, usual class: inhibitors; note: potency is the fitted concentration of half-maximal effect; % is set by controls: 0 for no effect and ±100 for the full control effect; nearly all actives have a fitted effect of over 60% in size
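BAZ2B 50 nM plus b-H3(5-23)K14Ac 50 nM, PBS pH 7.4/0.01% Tween-20, 30 min RT; compound added (max 110 uM), 30 min RT; streptavidin donor/Ni-chelate acceptor beads 10 ug/mL final, 20 min dark; AlphaScreen read.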
An asterisk follows results filed as active; ? = inconclusive; . = no result given; ! = a repeat was not active; [ ] = another dose, or the depositor's remark. Unless noted, calls come from the whole dose curve; as a rule, active = well fitted inhibition curve with a large enough effect; inconclusive = small, poorly fitted or top-dose-only effect; inactive = no such curve, though single readings can be large or run the other way.

SMILES	PI5P4Ka inh	HP1b chromo inh	G9a block	L3MBTL1 block	JMJD2A Tudor inh	BAZ2B inh
Cc1ccsc1C1NC(=O)c2c(sc3c2CCCC3)N1 (centres undefined)	-68*	-15%	?	-5%	?	-7%
O=C(N/N=C/c1cccc(Cl)c1)C1CCCC1	5	?	?	.	-10%	-1%
O=C(COc1ccccc1/C=C1\SC(=O)NC1=O)Nc1ccccc1	?	2%	-49%	.	-23%	.
COc1cc(CNC(=O)CSCc2nc3cccnc3n2C2CCCCC2)cc(OC)c1OC	.	9%[57 µM]	20%[59 µM]	.	-10%	-6%
COC(=O)c1ccc(NS(=O)(=O)c2ccc3c(c2)n(C)c(=O)c(=O)n3C)cc1	.	5%	5%[59 µM]	.	-14%	.
CCOc1ccc(-c2nnc3ccc(SCC(=O)N4CCCCC4)nn23)cc1	6	66%	35µM*	2%	-9%	8%
CN1Cc2cc(C(=O)c3cc(Cl)cc(CSc4ncccn4)c3O)cnc2NC1=O	.	.	50µM*	-2%	.	-30%
Cc1cccc(OCC(=O)Nc2cccc(OCc3cc(=O)n4cccc(C)c4n3)c2)c1	.	25%[57 µM]	10%[59 µM]	.	-21%	9%
COC(=O)c1ccc(Nc2nc(-c3ccccc3Cl)nc3ccccc23)cc1	.	25%	2%[59 µM]	.	-19%	6%
Cc1onc(-c2ccccc2)c1C(=O)Nc1sc2c(c1C(N)=O)CCC2	-27	?	11µM*	?	-20%[57.1 µM]	?
Cc1ccc(-c2noc(C3CCCN(C(=O)c4ccccc4Br)C3)n2)o1 (centres undefined)	-9	20%	25µM*	.	-14%	-18%
Cc1ccc2c(c1)c1c(n2CC(O)CNC(C)(C)C)CCCC1 (centres undefined)	-2	-12%	50µM*	-7%	45µM*	45µM*
CN(CC(=O)Nc1ccc(N2CCOCC2)cc1)C(=O)CC(c1ccccc1)c1ccccc1	1	3%	?	.	-26%	?
O=C1c2ccccc2NC(c2ccccc2O)N1Cc1ccccc1 (centres undefined)	.	.	.	.	-22%	.
Cc1ccccc1N1CCN(C2=NC(=O)/C(=C\c3cccs3)S2)CC1	1	4%	50µM*	-14%	-32%	-32%
CCOC(=O)c1[nH]c(C)c(C(=O)N2CCN(c3cccc(Cl)c3)CC2)c1C	.	-14%	?	-6%	?	50µM*
N#CCCn1c(=O)c(-c2ccccc2)nc2cnc(Oc3ccccc3)nc21	.	.	5%[12.7 µM]	.	.	.
CCOC(=O)c1sc2nc(SCC(=O)N(CC)CC)n(CCCN3CCCC3=O)c(=O)c2c1C	3	36%	15%[59 µM]	.	-21%	79µM*
Cc1cccc(-n2c(C)cc(/C=C3\C(=N)N4N=C(CC(C)C)SC4=NC3=O)c2C)c1	-5	27%	6%[59 µM]	11%	-2%	4%
Cc1ccc(S(=O)(=O)N2CCN(C(=O)C3CC3C)CC2)c(C)c1 (centres undefined)	1	32%	-3%	6%	3%	-8%
Cc1c2cnn(CC(=O)N3CCN(c4ccccc4)CC3)c(=O)c2c(C)n1Cc1ccc(F)cc1	.	-4%	6%[59 µM]	.	-17%	-5%
CC1Oc2ccccc2OC1(O)c1ccc2ccccc2n1 (centres undefined)	-7	2%	0%[59 µM]	2%	?	2%
O=C(NC1CCCC1)C(c1cccs1)N(CC1CCCO1)C(=O)Cc1cccs1 (centres undefined)	-11	43%	45µM*	0%	-3%	7%
CCCNC(=O)c1ccc2c(c1)ncn2-c1ccccc1OC	-9	-7%	-2%[59 µM]	5%	1%[11.4 µM]	9%
Cc1cc(C)cc(NC(=O)C(=O)NCC(c2cccnc2)N2CCc3ccccc32)c1 (centres undefined)	.	17%	1%[59 µM]	.	-6%	2%
CC(NC(=O)c1ccc(S(=O)(=O)N(C)C)cc1)c1ccccc1 (centres undefined)	-5	-15%	4%[12.7 µM]	-7%[11.4 µM]	79µM*	-5%
O=C(NCC1CCCO1)C(c1ccc(F)cc1)N(CC1CCCO1)C(=O)c1ccc(-c2ccccc2)[nH]1 (centres undefined)	-1	20%	.	-14%	-26%	40µM*
O=C(CN1CCOCC1)Nc1ccc2c(c1)OCCO2	1	?	20µM*	8%	32µM*	50µM*
CSc1ccc(CN2CCC(Cc3ccccc3)CC2)cc1	1	-10%	7.1µM*	-23%	35µM*	71µM*
